Records with an inconclusive call do not appear. Activity calls are given as the source filed them. Calls come from the whole dose curve; as a rule, active = well fitted cell-killing curve with a large enough effect; inconclusive = small, poorly fitted or top-dose-only effect, or effect the other way; inactive = flat fitted curve, though single readings scatter. Where a SMILES comes first, the peptide text is derived from it. The star is where a group is joined. PhAc = O=C(Cc1ccccc1)*
Assays:
Test in all cases: Primary qHTS to identify gynecologic anti-cancer compounds using libraries of approved drugs and bioactive compounds (AID 1345084); note: nearly all actives have a fitted effect of over 55% in size
Conditions in all cases: Gynecologic cancer cell panel viability, ATPlite luminescence, 48 h; series mostly up to 57.5 µM
PA-1 = system: PA-1
Method in brief: (§1)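 Luminescence from the ATPlite ATP-monitoring reagent indicates viable cell number; lower signal means cytotoxicity. Cells received compound 16 h after seeding and were exposed for 48 h across five concentrations.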

SKOV3 = system: SKOV3
Method in brief: as §1

Tov-21-G = system: Tov-21-G
Method in brief: as §1

Tov112D = system: Tov112D
Method in brief: as §1
% is set by controls: 0 for no effect and ±100 for the full control effect.

OC[C@@]1(O)CO[C@@H](OC[C@H]2O[C@@H](Oc3ccccc3)[C@H](O)[C@@H](O)[C@@H]2O)[C@@H]1O
inactive: Potency (PA-1) | Potency (SKOV3) | Potency (Tov-21-G) | Potency (Tov112D)

O=C(OCC1OC(Oc2ccc(O)cc2COC(=O)C2(O)C(O)CCC(=O)C2OC(=O)C2C=CCC2)C(OC(=O)C2C=CCC2)C(O)C1O)C1C=CCC1 (stereo not drawn)
inactive: Potency (PA-1) | Potency (SKOV3) | Potency (Tov-21-G) | Potency (Tov112D)

COc1cc(/C=C/c2ccccc2)c(C(=O)O)c(O)c1CC=C(C)C
inactive: Potency (PA-1) | Potency (SKOV3) | Potency (Tov-21-G) | Potency (Tov112D)

CC1CCC2(C)CCC3(C)C(=CCC4C5(C)CCC(O)C(C)(C(=O)O)C5CCC43C)C2C1C (stereo not drawn)
inactive: Potency (PA-1) | Potency (SKOV3) | Potency (Tov-21-G) | Potency (Tov112D)

CC(=O)C1CCC(=O)N1Cc1ccccc1 (stereo not drawn)
inactive: Potency (PA-1) | Potency (SKOV3) | Potency (Tov-21-G) | Potency (Tov112D)

C/C=C1\[C@H](O[C@@H]2O[C@H](CO)[C@@H](O)[C@H](O)[C@H]2O)OC=C(C(=O)O)[C@H]1CC(=O)OCCc1ccc(O)cc1
inactive: Potency (PA-1) | Potency (SKOV3) | Potency (Tov-21-G) | Potency (Tov112D)

COc1c2ccoc2nc2c(OC)c(O[C@@H]3O[C@@H](C)[C@H](O)[C@@H](O[C@@H]4O[C@H](CO)[C@@H](O)[C@H](O)[C@H]4O)[C@H]3OC(C)=O)ccc12
inactive: Potency (PA-1) | Potency (SKOV3) | Potency (Tov-21-G) | Potency (Tov112D)

CC(=O)c1ccc(O[C@@H]2OC[C@@H](O)[C@H](O)[C@H]2O[C@]2(CO)O[C@H](CO)[C@@H](O)[C@@H]2O)c(O)c1
inactive: Potency (PA-1) | Potency (SKOV3) | Potency (Tov-21-G) | Potency (Tov112D)

CC1=C2C(=O)C=C(CO)C2C2OC(=O)C(CS(=O)(=O)O)C2C(OC(=O)Cc2ccc(O)cc2)C1 (stereo not drawn)
inactive: Potency (PA-1) | Potency (SKOV3) | Potency (Tov-21-G) | Potency (Tov112D)

CCOC(=O)CNC(=O)[C@@H]1CCCN1C(=O)Cc1ccccc1 (PhAc-Pro-Gly-OEt)
inactive: Potency (PA-1) | Potency (SKOV3) | Potency (Tov-21-G) | Potency (Tov112D)

CC(=O)OC[C@]12[C@H](OC(C)=O)[C@H](OC(=O)c3ccccc3)[C@@H]3[C@@H](OC(C)=O)[C@]1(OC3(C)C)[C@H](C)C[C@H](OC(=O)c1ccccc1)[C@@H]2OC(=O)c1ccccc1
inactive: Potency (PA-1) | Potency (SKOV3) | Potency (Tov-21-G) | Potency (Tov112D)

COc1ccc(/C=C/C(=O)O[C@@H]2[C@@H](O[C@@H]3O[C@H](CO)[C@@H](O)[C@H](O)[C@H]3O)[C@@H](O)[C@H](O[C@H]3C4C=CO[C@@H](O[C@@H]5O[C@H](CO)[C@@H](O)[C@H](O)[C@H]5O)C4[C@@]4(CO)O[C@@H]34)O[C@H]2C)cc1 (stereo partly drawn)
inactive: activity change, negative = cytotoxicity (PA-1) -1.37% [at 11.6 µM] | activity change, negative = cytotoxicity (SKOV3) 1.14% [at 11.6 µM] | activity change, negative = cytotoxicity (Tov-21-G) 4.96% [at 11.6 µM] | activity change, negative = cytotoxicity (Tov112D) 0.569% [at 11.6 µM]

CC(C/C=C/C(C)(C)O)C1CCC(C)(O)C(O)C1 (stereo not drawn)
inactive: Potency (PA-1) | Potency (SKOV3) | Potency (Tov-21-G) | Potency (Tov112D)

CC/C=C\[C@H](O)[C@H](O)C1=C(C)C(=O)[C@]2(O1)C(=O)N[C@@](O)(C(=O)c1ccccc1)[C@@H]2O
inactive: Potency (PA-1) | Potency (SKOV3) | Potency (Tov-21-G) | Potency (Tov112D)

OC[C@H]1O[C@@H](O[C@H]2[C@H](O)[C@@H](CO)O[C@@H](OCc3ccccc3)[C@@H]2O[C@@H]2OC[C@](O)(CO)[C@H]2O)[C@H](O)[C@@H](O)[C@@H]1O
inactive: Potency (PA-1) | Potency (SKOV3) | Potency (Tov-21-G) | Potency (Tov112D)

COc1c2c(c(C)c3c1C(=O)OC3)OC1(C)CC(O)C34OC(O)(CCC3(C)C1C2)OC4(C)C (stereo not drawn)
inactive: Potency (PA-1) | Potency (SKOV3) | Potency (Tov-21-G) | Potency (Tov112D)

CC/C=C\C(O)C(O)C1=C(C)C(=O)C2(O1)C(=O)NC(OC)(C(=O)c1ccccc1)C2O (stereo not drawn)
inactive: Potency (PA-1) | Potency (SKOV3) | Potency (Tov-21-G) | Potency (Tov112D)

COC(=O)C1=COC(O[C@@H]2O[C@H](CO)[C@@H](O)[C@H](O)[C@H]2O)C2C(C)C(=O)CC12 (stereo partly drawn)
inactive: Potency (PA-1) | Potency (SKOV3) | Potency (Tov-21-G) | Potency (Tov112D)

Cc1ccc([C@@H]2CC=C(C(=O)O)[C@H](c3ccc(C(C)(C)C)cc3)N2S(=O)(=O)c2ccc(C)cc2)cc1
inactive: Potency (PA-1) | Potency (SKOV3) | Potency (Tov-21-G) | Potency (Tov112D)

CC1(C)Oc2ncnc(N)c2N=C1c1ccc(C2CCC(CC(=O)O)CC2)cc1 (stereo not drawn)
inactive: Potency (PA-1) | Potency (SKOV3) | Potency (Tov-21-G) | Potency (Tov112D)

CC(C)[C@@H](C(=O)O)N1Cc2c(cc(O)c3c2O[C@]2(C3)[C@H](C)CCC3C(C)(C)[C@H](O)[C@H](O)C[C@@]32C)C1=O (stereo partly drawn)
inactive: Potency (PA-1) | Potency (SKOV3) | Potency (Tov-21-G) | Potency (Tov112D)

CC(=O)OC1CC2C(C)(C)C(=O)C=CC2(C)C2CC(=O)C3=C(CCC3C3=CC(O)OC3=O)C12C (stereo not drawn)
inactive: Potency (PA-1) | Potency (SKOV3) | Potency (Tov-21-G) | Potency (Tov112D)

— PubChem BioAssay (NCATS)
